The values below come from PubChem BioAssay.

The source made the active and inactive calls. Rule as the data show it: active = inhibition above about 31%; inactive = the rest.

The nature of one assay: reversal of MRP1-mediated doxorubicin resistance, pilot screen, H69AR cells, doxorubicin co-treatment (AID 601). Particulars: H69AR cells, CellTiter-Glo, 72 h; compound alone cytotoxicity; at 10 µM. For orientation: Cellular ATP, detected with luciferase, serves as a proxy for viable cell number.
For `COCCn1cc(C(=O)NCCCN2CCC(C)CC2)c2c3ccccc3n(C)c2c1=O`, the viability came to 88.8%.
In the case of `Cc1nc(C)c(C(=O)OCC(=O)N2CCN(c3ccccc3)CC2)s1`, the viability was found to be 95.8%.
On to `COC(=O)c1cc(Br)ccc1-c1ccc(/C=N/n2nnnc2N)o1`, for which the viability worked out at 80.6%.
The same measure, in the same setting: next, `O=C1c2ccccc2NC(c2ccco2)N1O` (stereo not drawn): 96.5%; `COc1cc(CN2CCC(C(=O)NC3CCCC3)CC2)ccc1O`: 94.7%.
For `Cn1c(=O)n(C)c2cc(NC(=O)C(F)(F)F)ccc21`, the viability was 97.4%.
The same measure, in the same setting: next, `Cc1nc(SCC(=O)CC(=O)OC(C)C)c(C#N)c(C)c1C`: 95%.
On the same count and under the same terms, next, `COc1ccc(Br)cc1S(=O)(=O)N1CCOCC1`: 87.2%; `CC(=O)CC(=O)Nc1ccccc1NC(C)=O`: 101%; `Cn1c(=O)c2ccccc2n(Cc2ccccc2F)c1=O`: 85.2%.
For the compound `Cc1ccc(NC(=O)c2ccco2)c(NC(=O)c2cccs2)c1`, the viability is 88.8%.
Same read-out and setting: next, `CC(=O)N1C(=O)c2cccc3cccc(c23)C(=O)N1C(C)=O`: 91.8%.
Same read-out and setting: next, `CCCC(C)C1C(C#N)=C(N)Oc2cc(C)oc(=O)c21` (stereo not drawn): 85.7%; `CC(C)OC(=O)CSc1nnc(-c2ccc(O)cc2)n1Cc1ccccc1`: 80.8%; `Cn1c(=O)c(=O)n(C)c2cc(S(=O)(=O)N3CCCCC3)ccc21`: 100%.
The same measure, in the same setting: next, `Cc1nc2ccc(NC(=O)NCc3ccco3)cc2s1`: 90.6%; `Cc1cc(C)n(S(=O)(=O)c2cc(C(=O)O)c(Cl)cc2Cl)n1`: 82.6%; `COc1ccccc1CC(=O)NCc1ccc2c(c1)OCO2`: 93.5%.
With `CCOC(=O)C1=C(C)N(C)C(C)=C(C(=O)OCC)C1c1cccnc1`, the viability came to 92.4%.
With `C#CCN1C(=O)C(O)(CC(=O)c2cc(OC)ccc2OC)c2ccccc21` (stereo not drawn), the viability was 38.7%.
For `Cc1nc(SCC(=O)NCc2ccco2)c2c(C)c(C)sc2n1`, the viability was found to be 86.6%.
The same measure, in the same setting: next, `CCOc1ccc(N2CC(C(=O)Nc3ccc(F)cc3F)CC2=O)cc1` (stereo not drawn): 111%.

A further assay can be described thus: 384-well plate pilot, post-Golgi transport modulator project, inhibition of yeast transport mutant growth (AID 636). Particulars: absorbance 615 nm, about 18 h, stronger effect = higher value.
For the compound `CCOC(=O)C1CCCN(C(=O)CNS(=O)(=O)c2ccc(Br)s2)C1` (stereo not drawn), the inhibition was -6.71% (inactive).
On the same count and under the same terms, next, `COc1ccc(CN(C)CC(=O)c2c(N)n(Cc3ccccc3)c(=O)n(C)c2=O)c(OC)c1`: -3.25% (inactive); `CC(CN1CCOCC1)(NS(=O)(=O)c1ccccc1)c1ccccc1` (stereo not drawn): -1.56% (inactive).
Same read-out and setting: next, `CCOC(=O)CSC1=Nc2ccccc2C2=NC(CC(=O)NCc3cccs3)C(=O)N12` (stereo not drawn): -6.75% (inactive); `Cc1ccc(-c2nn3c(C)nnc3s2)cc1N`: -7.47% (inactive); `CC1(C)C2CCC1(CS(=O)(=O)NCc1ccc(C(=O)O)cc1)C(=O)C2` (stereo not drawn): -0.39% (inactive).
For `O=c1c2ccccc2c(C=Nc2ccc(Cl)cn2)c(O)n1-c1cc(Cl)ccc1N1CCOCC1`, the inhibition was -0.65% (inactive).
On the same count and under the same terms, next, `O=C(Nc1ccc(S(=O)(=O)Nc2ccc(Cl)cc2)cc1)C1CCCO1` (stereo not drawn): -6% (inactive); `CCOc1ccc(C(=O)Nc2cc(C)on2)cc1OCC`: -4.87% (inactive).
On the same count and under the same terms, next, `O=C1CC(Cc2ccccc2)C(=O)N1CCc1ccc2c(c1)OCO2` (stereo not drawn): -5.32% (inactive).
The same measure, in the same setting: next, `COc1ccccc1-c1nc(C(F)(F)F)c(OC)o1`: -1.97% (inactive).
For the compound `OCCn1c(CSc2nnc(-c3ccco3)n2-c2ccccc2)nc2ccc(Cl)cc21`, the inhibition is -5.45% (inactive).
On the same count and under the same terms, next, `COc1cc2c(cc1OC)CN(C(=O)COc1ccc(C#N)cc1)CC2`: 0.52% (inactive); `CCOC(=O)NC(=O)CSc1nnc(C)s1`: -4.08% (inactive).
For `CC1(C)CC(=O)C2=C(C1)Nc1nc(SCCN3CCOCC3)[nH]c(=O)c1C2c1cccs1` (stereo not drawn), the inhibition was 1.69% (inactive).
On the same count and under the same terms, next, `COc1ccc(C(=O)CSc2nnc(CNc3ccc(C)cc3C)o2)cc1`: -2.76% (inactive); `CCCCc1cc(=O)oc2c(CN3CCCC3)c(O)c(Cl)cc12`: -3.16% (inactive).
Same read-out and setting: next, `CCOc1ccccc1OCC(=O)NCc1ccco1`: -3.6% (inactive).
For `COCCn1cc(C(=O)NCCCN2CCC(C)CC2)c2c3ccccc3n(C)c2c1=O`, the inhibition was -5.97% (inactive).
On the same count and under the same terms, next, `Cc1nc(C)c(C(=O)OCC(=O)N2CCN(c3ccccc3)CC2)s1`: -4.55% (inactive); `COC(=O)c1cc(Br)ccc1-c1ccc(/C=N/n2nnnc2N)o1`: -2.47% (inactive); `O=C1c2ccccc2NC(c2ccco2)N1O` (stereo not drawn): -3.38% (inactive).
The same measure, in the same setting: next, `COc1cc(CN2CCC(C(=O)NC3CCCC3)CC2)ccc1O`: -4% (inactive); `Cn1c(=O)n(C)c2cc(NC(=O)C(F)(F)F)ccc21`: -0.92% (inactive); `Cc1nc(SCC(=O)CC(=O)OC(C)C)c(C#N)c(C)c1C`: -2.8% (inactive).
On the same count and under the same terms, next, `COc1ccc(Br)cc1S(=O)(=O)N1CCOCC1`: -2.76% (inactive).

One may read the viability as a read-out of living cells in per cent, often relative to untreated cells. By inhibition is commonly meant the drop in the measured response relative to a control, in per cent.
